This is an account of results in publication PMC13494018.

The test concerns the target VTCN1, Q7Z7D3.

Values without a mark were called inactive. How the calls were made is not given here.

Sequence of VTCN1, Q7Z7D3 (Q7Z7D3 whole entry): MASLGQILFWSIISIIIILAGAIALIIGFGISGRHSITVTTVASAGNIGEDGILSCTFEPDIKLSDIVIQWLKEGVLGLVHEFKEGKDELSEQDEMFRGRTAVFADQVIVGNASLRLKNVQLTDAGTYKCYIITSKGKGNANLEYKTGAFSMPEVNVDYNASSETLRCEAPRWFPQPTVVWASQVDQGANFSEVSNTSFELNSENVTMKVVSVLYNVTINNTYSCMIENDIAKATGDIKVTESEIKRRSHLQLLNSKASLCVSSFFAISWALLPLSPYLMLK

B1: design_609_7ee6ce64-4629-41e8-bcb4-ba0da017284d_1354_dldesign_0_cycle1_af2pred (protein)
chain: AVAAAKAAAAKDAEEVNKLKFEAVDGDAETVEAVMKEVKARREEWLAKAKADPAAKAVYEAAAEGMDKTEKALQSVLDALKKN
As to B1, the “binding in a display sort” value is “not found”.

B2: design_609_7ee6ce64-4629-41e8-bcb4-ba0da017284d_1000_dldesign_0_cycle1_af2pred (protein)
chain: GKAIEAQKLVADAFAKYRKGKANPETYEEDKAEARELLREALELDFESAKETAKFLAELAKWQNPEAGKEFAALVEEVIAEVA
B2: the “binding in a display sort” value was “not found”.

B3: design_609_7ee6ce64-4629-41e8-bcb4-ba0da017284d_1936_dldesign_0_cycle1_af2pred (protein)
chain: SASEKTKEYLKKNDELGKKAAELSLKDEEKGLALAEKDVYIAIKASAILYKKGDEKALEHAKKFKEVAFKMLDE
In the case of B3, the “binding in a display sort” value is “not found”.

B4: design_609_7ee6ce64-4629-41e8-bcb4-ba0da017284d_1401_dldesign_0_cycle1_af2pred (protein)
chain: ALAALLEGLAKAAVIVARGIRRAARYAGDPRKAGFAFIVAGEQAFLVGRADPNPVAAAVLWLTGVLLIAIGLAIEAS
B4: the “binding in a display sort” value was “not found”.

B5: design_609_7ee6ce64-4629-41e8-bcb4-ba0da017284d_2027_dldesign_0_cycle1_af2pred (protein)
chain: MTPEELLAKIKELAKKAKEAKDEKEAKKYLEEAKAAAAELKANGTPETAKQASAAVAEAYENYAEAVFKIK
With B5, the “binding in a display sort” value is “not found”.

B6: design_609_7ee6ce64-4629-41e8-bcb4-ba0da017284d_1185_dldesign_0_cycle1_af2pred (protein)
chain: KSEESKKEAEAAAKAAGEAMAKATGDKATADALAKAMLDALKAGDEAAAVAKRNEAAAIALAADPALAMDVLAEGKAAIVYAKK
Regarding B6, the “binding in a display sort” value is “not found”.

B7: design_609_7ee6ce64-4629-41e8-bcb4-ba0da017284d_1121_dldesign_0_cycle1_af2pred (protein)
chain: SKEEAIKNIRELRRELREVAEEAMKEVSEEDAKKVRELASKASGKLAEERGLAVSKPELAEEALKNAKEIAEKAIEEVKKIAEKAKK
For B7, the “binding in a display sort” value was “not found”.

B8: design_609_7ee6ce64-4629-41e8-bcb4-ba0da017284d_1105_dldesign_0_cycle1_af2pred (protein)
chain: DALKEAAEIAAKARELAAELDYLAKKSSPELGKKYAAYAERLRKAVRETRETGVEGAEKTRKELEEVEKEVKEL
For the molecule B8, the “binding in a display sort” value is “not found”.

B9: design_609_7ee6ce64-4629-41e8-bcb4-ba0da017284d_1084_dldesign_0_cycle1_af2pred (protein)
chain: SEKEKEEVLKEAKEVLEKAKKAAEELGDEEAVKRMERRLKRAEEGNLQDAEAALESGKHALENAKKKLKEKEKAA
In the case of B9, the “binding in a display sort” value was “not found”.

B10: design_609_7ee6ce64-4629-41e8-bcb4-ba0da017284d_1405_dldesign_0_cycle1_af2pred (protein)
chain: DLKKKIEAEAGKSYAEGVAESAAKIIAEIDPEIAPEYAEKVKKELTALAEKLADKSLETVYKEAKAIAKKVIEEAKKKK
For the molecule B10, the “binding in a display sort” value is “not found”.

B11: design_609_7ee6ce64-4629-41e8-bcb4-ba0da017284d_962_dldesign_0_cycle1_af2pred (protein)
chain: AEAEVKAAIEELKAESEKIVEEAKKEMEKHKEDPKKVEEIRKEALKKIRELAKEVAEKTGDWKGASAVVHEAYEKLNEAYKEAIEKAK
Turning to B11, the “binding in a display sort” value is “not found”.

B12: design_609_7ee6ce64-4629-41e8-bcb4-ba0da017284d_914_dldesign_0_cycle1_af2pred (protein)
chain: AEAEELVEKAEERYKKLKERAEKAIKEGNKNELLAVSEAAKHAAEQAEKLAPKTGEKGKEVAKKFKELSKKAEETAKK
For the molecule B12, the “binding in a display sort” value was “not found”.

B13: design_609_7ee6ce64-4629-41e8-bcb4-ba0da017284d_1721_dldesign_0_cycle1_af2pred (protein)
chain: SKLEEDKKKAEELKKEAEKLAEEAAKTTPEEAKKLRKELREKAKKVAEEVSPEIAKKVAEIAHEAQQKIAEAMQEIKK
B13: the “binding in a display sort” value is “not found”.

B14: design_609_7ee6ce64-4629-41e8-bcb4-ba0da017284d_1790_dldesign_0_cycle1_af2pred (protein)
chain: NEADKEVEELTKKIKELTKKAKEALEKGNIEEAKKYAEEAMKAIKKAREIAPKASKELQKEASKAAAEAYEVYAEVEFKSK
As for B14, the “binding in a display sort” value was “not found”.

B15: design_609_7ee6ce64-4629-41e8-bcb4-ba0da017284d_1584_dldesign_0_cycle1_af2pred (protein)
chain: MNVEEAKKEAKEIRDETIAKMKAAKTPEEVAAVAHEGLQKLAEGAYKFKSNKEAEKIYEEARKEVIDAAREIAAALEAAA
Turning to B15, the “binding in a display sort” value was “not found”.

B16: design_609_7ee6ce64-4629-41e8-bcb4-ba0da017284d_1938_dldesign_0_cycle1_af2pred (protein)
chain: EEELKKLIEEHMEKLAKEAEKADPEVGKEVKEALKKAKKLNVGEAISLFLSTGARAAKEIGKKDPEKGKKVKEIVDKALDEIFSK
For B16, the “binding in a display sort” value was “not found”.

B17: design_609_7ee6ce64-4629-41e8-bcb4-ba0da017284d_900_dldesign_0_cycle1_af2pred (protein)
chain: GKEMVDKYSKERKKIAEAAKLAKEGKENPETFEKKAEEALKIAEEAAKEGDEGIKFQAENLKAYIEKLRKEK
In the case of B17, the “binding in a display sort” value is “not found”.

B18: design_609_7ee6ce64-4629-41e8-bcb4-ba0da017284d_1733_dldesign_0_cycle1_af2pred (protein)
chain: SEKDKAIMEATFHANGALNLADVGGDKKEIEKEAKLAKEHAEKAAKLSSKEEGAKILEYVEKKVKEVEEKLKKL
In the case of B18, the “binding in a display sort” value was “not found”.

B19: design_609_7ee6ce64-4629-41e8-bcb4-ba0da017284d_1726_dldesign_0_cycle1_af2pred (protein)
chain: AAAEEIAKAKAVYDKRKAKAQEYEKKGDYKGAANEYDIAAAQLGMAAAGLSPEAAAVAKALAEEAKKLAEEAEKKLAE
As for B19, the “binding in a display sort” value was “not found”.

B20: design_609_7ee6ce64-4629-41e8-bcb4-ba0da017284d_1172_dldesign_0_cycle1_af2pred (protein)
chain: MEEVEAFKKEAQKKLDEAVEYALSISDIEKSKKVADLMSEMGKHYSEAYKAMESGEKLEEAKKNIEKAEEYYKKAKEIAEEDEKKKKE
Turning to B20, the “binding in a display sort” value is “not found”.

B21: design_609_7ee6ce64-4629-41e8-bcb4-ba0da017284d_1124_dldesign_0_cycle1_af2pred (protein)
chain: MAEAFEFTAEGLRLLAEEKSPEEAEKYNELAEKFEELAERARTGTPEDAKAAREEGNKLVKENSELVFEAKEYKTEKDYEELK
As for B21, the “binding in a display sort” value was “not found”.

B22: design_609_7ee6ce64-4629-41e8-bcb4-ba0da017284d_1161_dldesign_0_cycle1_af2pred (protein)
chain: GSEEARKLQEEFGEALRRFTAAGRRLVETGREVGERTGDPEIEERARRVAEEGNRRRLEALDAGDVEAILAVADELERATEELL
With B22, the “binding in a display sort” value is “not found”.

B23: design_609_7ee6ce64-4629-41e8-bcb4-ba0da017284d_1771_dldesign_0_cycle1_af2pred (protein)
chain: KKEEALNYASEMRAYLIGAAAASKLPQAPQLEAEAREKAEKVGELLSPEVAKKIKELTEQAIAGTPEERKALAREIAELVKKAVEE
As for B23, the “binding in a display sort” value is “not found”.

B24: design_609_7ee6ce64-4629-41e8-bcb4-ba0da017284d_1780_dldesign_0_cycle1_af2pred (protein)
chain: MEQAELRREMVRLVREAGRILEEKAPEYPEAKEAIELLRKAVFLAGDKEKAPEALELLKKAAEIAKEIDPEAAELIKEALELAKKWKE
For B24, the “binding in a display sort” value was “not found”.

B25: design_609_7ee6ce64-4629-41e8-bcb4-ba0da017284d_1088_dldesign_0_cycle1_af2pred (protein)
chain: NKSKEYSDAMKELVRAAKEAAAAADALGAAKGDPALAQAIKAELEKLVFEAADGDIETAKKLAEEAKKLKEAAEKALA
Consider B25, for which the “binding in a display sort” value was “not found”.

B26: design_609_7ee6ce64-4629-41e8-bcb4-ba0da017284d_1630_dldesign_0_cycle1_af2pred (protein)
chain: AAGAAAVAAASKARGEALFELAAKAKFGTEEEAKEAEAKRKALTAAAKAVKAAAGTADAAAVATAARAQAEAIL
Consider B26, for which the “binding in a display sort” value was “not found”.

B27: design_609_7ee6ce64-4629-41e8-bcb4-ba0da017284d_1964_dldesign_0_cycle1_af2pred (protein)
chain: SKESRLRRAKALAEEAIKLLEEGEYAWAAALLRAAAREAERAGNEEAAKLLREAAELAAKSALEGPKYKEEALRLAKEALEILEKE
Take B27: the “binding in a display sort” value is “not found”.

B28: design_609_7ee6ce64-4629-41e8-bcb4-ba0da017284d_1996_dldesign_0_cycle1_af2pred (protein)
chain: AAAATAHEAIQTSTEAAEKLKKGKTEEDKELGKEIEEKRKELSRRAAEAQKEGPEAAKKAVAELAKFAEEAKKIAEEREKKRK
Regarding B28, the “binding in a display sort” value was “not found”.

B29: design_609_7ee6ce64-4629-41e8-bcb4-ba0da017284d_985_dldesign_0_cycle1_af2pred (protein)
chain: SEEVLELGEREAERLKEAGASNRSIGLVLFLAEEAAEGNLEAAEGIFRAARREAEREKEKNPEVGELLEEALERLRKAAE
Regarding B29, the “binding in a display sort” value was “not found”.

B30: design_609_7ee6ce64-4629-41e8-bcb4-ba0da017284d_1016_dldesign_0_cycle1_af2pred (protein)
chain: AAADAKAKFDVAFLAAELRASARAAAKANPAAAPAVVDAAAERLRAAGAAGTPEAAAYADAAIARERAWAAAAAAA
For B30, the “binding in a display sort” value was “not found”.

B31: design_609_7ee6ce64-4629-41e8-bcb4-ba0da017284d_1728_dldesign_0_cycle1_af2pred (protein)
chain: EAEKQALADAAKAAEKAAKAAKESPEKGAKAAKELAKAYPEVAKAANAAARYIEELGEEGVDAAEEILKHAIKTLKAKAAAL
For the molecule B31, the “binding in a display sort” value is “not found”.

B32: design_609_7ee6ce64-4629-41e8-bcb4-ba0da017284d_960_dldesign_0_cycle1_af2pred (protein)
chain: DEEAYKKAKERGKKLEEKAKASNAYSAAAYYEAAYESYLQAAKQVRPELAKELKKAAEEAKAKAEEKYAEVAA
With B32, the “binding in a display sort” value is “not found”.

B33: design_609_7ee6ce64-4629-41e8-bcb4-ba0da017284d_1351_dldesign_0_cycle1_af2pred (protein)
chain: AAAAAAEAARAAAAAAAVAAAAEAKTAEVAKADPSAAPYYADAAGIVVDSAAAALAAAPGAEAAAIAARGVRTINRLAESTIEAIKRR
Regarding B33, the “binding in a display sort” value is “not found”.

B34: design_609_7ee6ce64-4629-41e8-bcb4-ba0da017284d_2006_dldesign_0_cycle1_af2pred (protein)
chain: EKLLGEGYADIIVDNTKSVIAADPSKAEEYVETNKAKGLARAEKIKDTEAGKVLKEKVEKEAEKLLAEAKKAKAAAEAAA
In the case of B34, the “binding in a display sort” value was “not found”.

B35: design_609_7ee6ce64-4629-41e8-bcb4-ba0da017284d_1135_dldesign_0_cycle1_af2pred (protein)
chain: SAALEHLVESLIENSTKAAEEGTPEVAKLLNAAAAAAKAGDLETALKLADQALALSPPNINVTLARSDARNALELAKK
With B35, the “binding in a display sort” value is “not found”.

B36: design_609_7ee6ce64-4629-41e8-bcb4-ba0da017284d_1448_dldesign_0_cycle1_af2pred (protein)
chain: AEEEARKERLEAAKKELNELRLKAADSGDAEKALEYAKQAEAVAEKAGIPEDGEKAARVIRSIAEALKKN
As to B36, the “binding in a display sort” value was “not found”.

B37: design_609_7ee6ce64-4629-41e8-bcb4-ba0da017284d_1108_dldesign_0_cycle1_af2pred (protein)
chain: MQEAIDYVKKKGSELIDKLVDDLAAGEEKDDPKIAKEVLEKLEELEKEAKKLSEEAAEEAKKAIETAKRIASNA
For B37, the “binding in a display sort” value is “not found”.

B38: design_609_7ee6ce64-4629-41e8-bcb4-ba0da017284d_862_dldesign_0_cycle1_af2pred (protein)
chain: MEVAKLAHEALEAAAEGEAVAKNDPEKREKLRELARKAREAAKKGDVEEAKKLAKEVKKLAKALEKEKKEKEK
Turning to B38, the “binding in a display sort” value is “not found”.
